# D1 potentiator: enhances dopamine response at the human D1 receptor; potentiation, % at 10 µM; P21728; HEK293 TREx D1 cells, calcium flux, dopamine EC20 potentiation; 360,000 tested, 0.036% active; AID 504651; in the data active = potentiation above about 30%; also: 0% is about no effect
# Target sequence (P21728 whole entry, looked up): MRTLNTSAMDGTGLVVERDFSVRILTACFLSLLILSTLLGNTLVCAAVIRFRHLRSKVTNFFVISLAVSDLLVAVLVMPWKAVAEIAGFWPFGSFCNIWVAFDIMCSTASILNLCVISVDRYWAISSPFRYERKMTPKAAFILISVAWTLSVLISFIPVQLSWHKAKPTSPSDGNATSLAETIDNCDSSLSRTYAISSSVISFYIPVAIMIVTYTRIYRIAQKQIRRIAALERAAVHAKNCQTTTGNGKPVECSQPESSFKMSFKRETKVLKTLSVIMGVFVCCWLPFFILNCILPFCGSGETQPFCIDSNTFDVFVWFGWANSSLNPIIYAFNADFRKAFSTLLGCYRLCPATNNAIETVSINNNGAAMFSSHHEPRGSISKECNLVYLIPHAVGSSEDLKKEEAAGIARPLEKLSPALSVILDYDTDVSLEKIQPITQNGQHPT
# DRD3 antagonist: D3 dopamine receptor (human) antagonism. AID 652054. P35462. max response, negative = inhibition, %. 360,000 tested, 2.5% active. D3R cells, DiscoveRx beta-arrestin luminescence, antagonist mode; hits give low values; in the data active = max response below about -50%; inconclusive = no clear call, values can overlap the other calls; also: % is scaled to controls: 0 for no effect and ±100 for the full control effect
#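 Cells plated overnight at 1500 cells/well, then exposed to library compounds with dopamine controls for 90 minutes at 37 degrees C. DiscoveRx reagent added for 30–60 minutes at room temperature; luminescence read, quantitative HTS format.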
# D1 ag: activates the human D1 dopamine receptor; HEK293 T-REx D1 cells, calcium flux, agonist mode; activation, % at 2 µM; 360,000 tested, 1% active; AID 504660; in the data active = activation above about 30%; also: 0% is about no effect
#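 Agonism was scored from calcium flux recorded over 180 s (1 read/s) after pintool compound addition, following a 10-cycle baseline. Cells were inducible force-coupled HEK293 TREx D1, plated overnight at 30 C and loaded with no-wash calcium dye.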
# D1 antagonist: human D1 dopamine receptor antagonism; P21728; activity change, negative = inhibition, % at 10 µM; HEK293 TREx D1 cells, calcium flux, dopamine EC80; hits give low values; AID 504652; 360,000 tested, 3.2% active; in the data active = activity change below about -30%; also: % is scaled to controls: 0 for no effect and ±100 for the full control effect
#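 Inducible Hek293 Trex D1 cells (tetracycline, overnight, 30 C). Calcium dye 30–90 min RT. Antagonist mode: EC80 dopamine added after 180 s compound read.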
# DRD3 agonist: D3 dopamine receptor (human) agonism. P35462. D3R DiscoveRx beta-arrestin cells, luminescence, 90 min. max activation, %. 410,000 tested, 0.58% active; in the data active = max activation above about 30%; also: 0% is about no effect
#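 Cells at 1500/well, incubated overnight, then treated with pinned compounds (dopamine as control) for 90 min at 37 degrees C. DiscoveRx reagent added for 30 - 60 minutes at room temperature; luminescence read.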
# The depositor's hits bear a star; u = inconclusive; x = no result shown; ! = not active in a repeat. An excerpt weighted towards active compounds, which were near 6.1% of everything screened.
SMILES,D1 potentiator,DRD3 antagonist,D1 ag,D1 antagonist,DRD3 agonist
CC(C)C[C@H](NC(=O)[C@@H](COC(C)(C)C)NC(=O)[C@H](Cc1ccc(O)cc1)NC(=O)[C@H](CO)NC(=O)[C@H](Cc1c[nH]c2ccccc12)NC(=O)[C@H](Cc1cnc[nH]1)NC(=O)[C@@H]1CCC(=O)N1)C(=O)N[C@@H](CCCN=C(N)N)C(=O)N1CCC[C@H]1C(=O)NNC(N)=O,x,x,x,x,1.4
C(#Cc1ccccc1)CN1CCN(c2ccccn2)CC1,-7.3,u,2.1,5.2,-0.7
Cc1ccccc1NC(=S)NCC1CCN(C(C)c2ccccc2)C1 (stereo unspecified),-3.9,u,0.4,-36.4*,-14.0
COc1ccc2cc(C(c3nnnn3C(C)(C)C)N3CCc4ccccc4C3)c(=O)[nH]c2c1 (stereo unspecified),-2.4,x,-0.4,-45.0*,x
Cc1onc(-c2ccccc2)c1C(=O)N/N=C/c1ccccc1OC(C)C,-4.0,13.2,3.7,-31.5*,1.9
O=C(NCCc1c[nH]c2ccccc12)/C(=C\c1cccs1)NC(=O)c1ccccc1,-6.7,-28.9,0.2,-42.0*,2.9
COc1cc(OC)cc(C(=O)Nc2ccc(S(=O)(=O)N3CCCCC3c3cccnc3)cc2)c1 (stereo unspecified),-2.3,x,1.1,-10.0,-34.5
Cc1nc2scc(C)n2c(=O)c1S(=O)(=O)Nc1ccc(F)cc1,-4.3,-13.5,1.6,-11.0,7.4
CCCCCCCCCCCCCCCC[n+]1cccc(C(=O)N(CC)CC)c1,15.1,-74.2*!,279.2*,-21.2,-11.0
Cc1onc(-c2c(F)cccc2Cl)c1C(=O)N[C@@H]1C(=O)N2[C@@H]1SC(C)(C)[C@@H]2C(=O)O,x,x,x,x,-9.3
CCOc1ccccc1C(=O)NCCN1CCC(n2c(=O)[nH]c3ccccc32)CC1,x,-28.9,x,x,-14.4
COc1ccc(NC(=O)CSc2nnc(NC(=O)NC3CCCCC3)s2)cc1OC,-1.4,x,-1.3,x,8.0
CCOc1ccc(S(=O)(=O)N(C(=O)c2ccncc2)c2ccc3oc(C)c(C(=O)OC)c3c2)cc1,-1.9,x,2.4,-45.5*,7.1
Cc1cccc(NC(=O)c2c(NC(=O)C(F)(F)F)sc3c2CCCCC3)c1,-2.5,x,33.5*,-37.4*,14.5
COc1ccccc1NC(=O)c1ccc(S(=O)(=O)N2CCC(C)CC2)cc1,-4.0,-22.3,1.9,-32.2*,-3.2
Cc1ccc2nc(SCC(=O)Nc3ccc(C(N)=O)cc3)[nH]c2c1,1.6,-21.1,1.4,3.8,-7.3
CCc1ccc2c(c1)C1(NN=C(c3ccc(C)cc3)S1)C(=O)N2 (stereo unspecified),-0.1,-93.9*,-2.7,-11.1,-2.4
CCOC(=O)CSc1nnc(-c2c[nH]c3ccccc23)n1CC,x,6.4,12.0,-2.8,1.3
CCCN1C2CCCC1CC(NC(=O)c1cc(OC)cc(OC)c1)C2 (stereo unspecified),-8.8,0.8,-3.4,-34.2*,1.2
COC(=O)CNC(=O)C1CCCN1C(=O)CNC(=O)OCc1ccccc1 (stereo unspecified),2.6,-15.2,4.2,-9.3,-4.1
CN(C)CCC(=O)c1ccc2c(c1)OCO2,-6.8,-61.0*,7.4,-0.6,-2.0
O=C(CSc1oc(-c2ccccc2)nc1S(=O)(=O)c1ccc(Br)cc1)c1ccccc1,-0.9,x,4.0,-9.6,-3.7
CCn1c(/C=C/c2ccccc2)nc2ccccc21,-9.5,-10.3,-1.0,-39.4*,25.9
Cn1c(CN2CCN(CC#N)CC2)c(C#N)c2ccccc21,-4.9,-12.9,1.7,-8.1,-1.1
COc1ccccc1-c1n[nH]c(=S)o1,-8.4,-81.6*,0.0,-0.4,-11.4
Cc1ccc(C)c2sc(NC(=O)CN3C(=O)CCC3=O)nc12,7.5,-27.7,2.8,-45.3*,-5.8
O=C(Nc1ccccc1C(=O)Nc1nnc(C(F)(F)F)s1)c1ccccc1,-5.0,2.0,26.2,-38.8*,26.9
CCCn1nnc(NC(=O)/C=C/c2ccc(C(C)C)cc2)n1,-9.3,-16.8,38.3*,-18.9,-3.6
CCc1ccc(NC(=O)C2CCCN(S(=O)(=O)c3cccc4nsnc34)C2)cc1 (stereo unspecified),3.2,x,3.4,-18.6,1.6

# Assay outcomes: PubChem BioAssay, National Center for Advancing Translational Sciences (NCATS)
